According to PubChem BioAssay (EPA / NIEHS):
“And” between values parts separate entries of the source, which are not always exact repeats. Equal entries are not always repeated. Results filed as inconclusive are left out. A structure can be active in one record and inactive in another. The source made the active and inactive calls. Rule for the calls, unless noted: active = hit-call score of the fitted dose curve at least 0.9, where 1 is the maximum; inconclusive = response in the unintended direction; inactive = score below 0.9.

Legend:
[1] = target: Estrogen receptor beta (Homo sapiens) (UniProt Q92731); experiment: OT_ER_ERbERb_1440: Odyssey Thera (OT) 24-hour HEK293T Protein-Complementation Assay for Estrogen Receptor-beta/-beta Homodimer (AID 2283380);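 note: fluorescence gain from ER beta LBD homodimer complementation read by laser scanning cytometry; scored as signal increase over DMSO baseline for both agonists and antagonists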
Outline: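 Fluorescence increase, nuclear for agonists or whole-cell for antagonists, relative to DMSO vehicle, quantified by laser scanning cytometer after fixation and Draq5 staining. Readout from 24 h treatment of HEK293T cells carrying complementation-paired ER beta LBD (aa 310-547).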

[2] = target: Estrogen receptor (Homo sapiens) (UniProt P03372); experiment: OT_ERa_GFPERaERE_0480: Odyssey Thera (OT) 8-hour HeLa Transcription Induction Assay for Estrogen Receptor (AID 2283381; active = hit-call score of the fitted dose curve at least 0.9, where 1 is the maximum; inactive = score below 0.9)
Outline: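 Cells (HeLa) receive compound; after 8 h, reporter fluorescence is imaged and quantified by high-content analysis. Gain-of-signal relative to DMSO gives the endpoint.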

[3] = target: Estrogen receptor (Homo sapiens) (UniProt P03372); experiment: OT_ERa_GFPERaERE_0120: Odyssey Thera (OT) 2-hour HeLa Transcription Induction Assay for Estrogen Receptor (AID 2283382)
Outline: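 Measures ESR1 pathway reporter gain-of-signal in HeLa cells after a 2-hour treatment, detected as fluorescent protein induction by microscopy, DMSO as baseline.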

[4] = target: Bile acid receptor (Homo sapiens) (UniProt Q96RI1); experiment: OT_FXR_FXRSRC1_0480: Odyssey Thera (OT) 8-hour HEK293T Protein-Complementation Assay for Farnesoid X receptor/SRC-1 Co-activator (AID 2283383)
Outline: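 Co-activator recruitment to FXR was measured in living HEK293T cells, where interaction of the two fused partners restored an active fluorescent reporter. Signal gain after 8 h treatment was referenced to DMSO.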

[5] = target: Bile acid receptor (Homo sapiens) (UniProt Q96RI1); experiment: OT_FXR_FXRSRC1_1440: Odyssey Thera (OT) 24-hour HEK293T Protein-Complementation Assay for Farnesoid X receptor/SRC-1 Co-activator (AID 2283384)
Outline: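 Cell-based binding reporter: interaction of FXR with SRC-1 brings reporter fragments together, giving a fluorescence signal read 24 h after dosing of HEK293T cells.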

[6] = target: Retinoic acid receptor RXR-alpha (Homo sapiens) (UniProt P19793); experiment: OT_NURR1_NURR1RXRa_0480: Odyssey Thera (OT) 8-hour HEK293T Protein Complementation Assay for Nurr1/retinoid X receptor (RXR) (AID 2283385)
Outline: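 Compounds are applied to HEK293T cells carrying Nurr1 and RXRα linked to reporter fragments. After 8 h, fluorescence intensity reports heterodimer formation, with DMSO as baseline.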

[7] = target: Retinoic acid receptor RXR-alpha (Homo sapiens) (UniProt P19793); experiment: OT_NURR1_NURR1RXRa_1440: Odyssey Thera (OT) 24-hour HEK293T Protein Complementation Assay for Nurr1/retinoid X receptor (RXR) (AID 2283386)
Outline: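 Measured as fluorescence from a reconstituted split reporter, this 24 h HEK293T complementation assay scores compound-induced gain of Nurr1/RXRα association relative to DMSO.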

[8] = target: Peroxisome proliferator-activated receptor gamma (Homo sapiens) (UniProt P37231); experiment: OT_PPARg_PPARgSRC1_0480: Odyssey Thera (OT) 8-hour Protein-Complementation Assay for Peroxisome Proliferator-activated Receptor Gamma / SRC-1 Co-activator (AID 2283387);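 note: nuclear to cytoplasmic split Venus YFP fluorescence ratio reporting PPARg SRC-1 interaction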
Outline: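 Protein-fragment complementation of split Venus YFP reports PPARg/SRC-1 interaction in HEK293T (transfected 48 h before treatment), exposed 8 h. Readout: N/C fluorescence ratio at 488 nm from imaging, Draq5 for segmentation, positive fit relative to DMSO.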

[9] = target: Peroxisome proliferator-activated receptor gamma (Homo sapiens) (UniProt P37231); experiment: OT_PPARg_PPARgSRC1_1440: Odyssey Thera (OT) 24-hour Protein-Complementation Assay for Peroxisome Proliferator-activated Receptor Gamma/ SRC-1 Co-activator (AID 2283388);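 note: nuclear to cytoplasmic ratio of reconstituted Venus YFP fluorescence in fixed imaged cells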
Outline: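 Readout: nuclear-to-cytoplasmic 488 nm fluorescence ratio, ≥350 cells per image, 8 images per well, after 24 h compound exposure of HEK293T expressing PPARg/SRC-1 split-YFP fusions. Activity fitted in positive direction against DMSO.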

[10] = CEETOX_H295R_11DCORT: CeeTox H295R High-throughput Steroidogenesis Assay for 11-Deoxycortisol (11DCORT) (AID 2283432; active = hit-call score of the fitted dose curve at least 0.9, where 1 is the maximum; inactive = score below 0.9;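 for AC50: 11-deoxycortisol secreted into the medium measured by LC-MS/MS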); conditions: actives raise or lower the signal
Outline: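 Human adrenal H295R cells were prestimulated with 10 uM forskolin for 48 h, then exposed to test chemical (0.1% DMSO final) for 48 h. Medium 11-deoxycortisol was quantified by MTBE extraction and HPLC-MS/MS; bidirectional fitting relative to DMSO.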

[11] = CEETOX_H295R_OHPREG: CeeTox H295R High-throughput Steroidogenesis Assay for OH-Pregnenolone (OHPREG) (AID 2283434; active = hit-call score of the fitted dose curve at least 0.9, where 1 is the maximum; inactive = score below 0.9); conditions: actives raise or lower the signal
Outline: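 Hormone levels in spent medium were measured by tandem mass spectrometry following liquid-liquid extraction. Cells (H295R) had been forskolin-stimulated (10 uM, 48 h) before a 48 h chemical exposure at 0.1% DMSO, with activity fitted in both directions against DMSO.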

[12] = CEETOX_H295R_OHPROG: CeeTox H295R High-throughput Steroidogenesis Assay for OH-Progesterone (OHPROG) (AID 2283435; active = hit-call score of the fitted dose curve at least 0.9, where 1 is the maximum; inactive = score below 0.9;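 for AC50: 17alpha-hydroxyprogesterone secreted into medium measured by HPLC-MS/MS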); conditions: actives raise or lower the signal
Outline: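 Secreted 17alpha-hydroxyprogesterone is read by tandem MS from media of forskolin-primed H295R cells dosed with chemical for 48 h. Activity is fitted in both directions against DMSO baseline; cytotoxic concentrations are re-tested diluted.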

[13] = CEETOX_H295R_ANDR: CeeTox H295R High-throughput Steroidogenesis Assay for Androstenedione (ANDR) (AID 2283436; active = hit-call score of the fitted dose curve at least 0.9, where 1 is the maximum; inactive = score below 0.9); conditions: actives raise or lower the signal
Outline: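 Read-out is androstenedione secreted into medium, measured by tandem mass spectrometry after liquid-liquid extraction. Cells were H295R, dosed for 48 h per modified OECD 456; activity fitted in both directions relative to DMSO.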

[14] = CEETOX_H295R_CORTIC: CeeTox H295R High-throughput Steroidogenesis Assay for Corticosterone (CORTIC) (AID 2283437; active = hit-call score of the fitted dose curve at least 0.9, where 1 is the maximum; inactive = score below 0.9;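 note: corticosterone secreted into medium quantified by mass spectrometry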); conditions: actives raise or lower the signal
Outline: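 Corticosterone secreted into medium is measured by reverse-phase HPLC with tandem MS following liquid-liquid extraction. Cells are forskolin-stimulated (10 uM, 48 h) before 48 h test exposure; activity fitted in both directions against DMSO.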

[15] = CEETOX_H295R_CORTISOL: CeeTox H295R High-throughput Steroidogenesis Assay for Cortisol (AID 2283438; active = hit-call score of the fitted dose curve at least 0.9, where 1 is the maximum; inactive = score below 0.9;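 note: cortisol secreted into medium quantified by LC-MS/MS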); conditions: actives raise or lower the signal
Outline: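 Human adrenocortical H295R cells (passage ≤10) received test chemicals for 48 h after forskolin priming. Secreted cortisol was measured by LC-MS/MS.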

[16] = CEETOX_H295R_DOC: CeeTox H295R High-throughput Steroidogenesis Assay for DOC (AID 2283439; active = hit-call score of the fitted dose curve at least 0.9, where 1 is the maximum; inactive = score below 0.9); conditions: actives raise or lower the signal
Outline: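 Secreted DOC was quantified from H295R media by HPLC-MS/MS after 48 h chemical exposure following 48 h forskolin (10 uM) prestimulation. Values were fitted in both directions relative to DMSO, the negative control and baseline.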

[17] = CEETOX_H295R_ESTRADIOL: CeeTox H295R High-throughput Steroidogenesis Assay for Estradiol (AID 2283440; active = hit-call score of the fitted dose curve at least 0.9, where 1 is the maximum; inactive = score below 0.9;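 note: estradiol secreted into medium quantified by LC-MS/MS after dansyl derivatisation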); conditions: actives raise or lower the signal
Outline: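 H295R, 48 h forskolin (10 uM) prestim → 48 h compound, 0.1% DMSO final. Estradiol in medium: MTBE extraction, dansyl chloride derivatization, LC-MS/MS. Fit bidirectional vs DMSO baseline; MTT viability in same wells.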

[18] = CEETOX_H295R_ESTRONE: CeeTox H295R High-throughput Steroidogenesis Assay for Estrone (AID 2283441; active = hit-call score of the fitted dose curve at least 0.9, where 1 is the maximum; inactive = score below 0.9;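 note: estrone secreted into medium measured by LC-MS/MS after dansyl derivatization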); conditions: actives raise or lower the signal
Outline: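 H295R cells; 48 h forskolin (10 uM) prestimulation; 48 h compound exposure, 0.1% DMSO final. Medium estrone: MTBE extraction, dansyl derivatization, HPLC-MS/MS. Bidirectional fit vs DMSO.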

[19] = CEETOX_H295R_PROG: CeeTox H295R High-throughput Steroidogenesis Assay for Progesterone (PROG) (AID 2283442; active = hit-call score of the fitted dose curve at least 0.9, where 1 is the maximum; inactive = score below 0.9;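 for AC50: human H295R adrenal cells primed with 10 µM forskolin before dosing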); conditions: actives raise or lower the signal
Outline: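 Progesterone read-out: HPLC-MS/MS on MTBE extracts of conditioned medium after 48 h chemical exposure of forskolin-primed (10 uM, 48 h) H295R cells. Gain or loss of signal was fitted relative to DMSO baseline.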

[20] = read-out: Tumor necrosis factor receptor superfamily member 6 (Homo sapiens) (UniProt P25445); experiment: LTEA_HepaRG_FAS: Life Technologies and Expression Analysis (LTEA) Assay for Fas cell surface death receptor (FAS) using HepaRG (AID 2283447; active = hit-call score of the fitted dose curve at least 0.9, where 1 is the maximum; inactive = score below 0.9); conditions: mRNA level, 48 h; actives raise or lower the signal
Outline: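 FAS transcript level was measured by TaqMan qRT-PCR against three housekeeping genes after 48 h chemical exposure. Cells were HepaRG, 0.5% DMSO vehicle, with a top concentration of 100 uM and half-log dilutions over eight points, in duplicate.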

Measured: AC50

Estrogen receptor (Homo sapiens), sequence (P03372 whole entry, looked up): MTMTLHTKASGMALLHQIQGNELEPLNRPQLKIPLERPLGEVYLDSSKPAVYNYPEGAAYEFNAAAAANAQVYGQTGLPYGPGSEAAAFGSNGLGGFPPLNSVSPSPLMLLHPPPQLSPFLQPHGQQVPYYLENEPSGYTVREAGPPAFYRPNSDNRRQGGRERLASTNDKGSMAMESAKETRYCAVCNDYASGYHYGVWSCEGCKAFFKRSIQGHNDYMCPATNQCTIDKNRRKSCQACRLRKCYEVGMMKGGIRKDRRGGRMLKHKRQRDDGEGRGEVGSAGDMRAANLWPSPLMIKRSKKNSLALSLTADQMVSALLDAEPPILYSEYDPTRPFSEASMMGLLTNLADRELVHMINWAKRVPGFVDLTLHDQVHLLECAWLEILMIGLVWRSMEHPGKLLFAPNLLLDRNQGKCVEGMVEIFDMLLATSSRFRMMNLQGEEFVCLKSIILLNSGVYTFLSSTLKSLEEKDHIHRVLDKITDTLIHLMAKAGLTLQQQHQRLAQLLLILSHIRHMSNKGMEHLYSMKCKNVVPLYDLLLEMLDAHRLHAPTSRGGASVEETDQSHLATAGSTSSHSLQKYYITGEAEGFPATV
Estrogen receptor beta (Homo sapiens), sequence (Q92731 whole entry, looked up, the tested form may be a part): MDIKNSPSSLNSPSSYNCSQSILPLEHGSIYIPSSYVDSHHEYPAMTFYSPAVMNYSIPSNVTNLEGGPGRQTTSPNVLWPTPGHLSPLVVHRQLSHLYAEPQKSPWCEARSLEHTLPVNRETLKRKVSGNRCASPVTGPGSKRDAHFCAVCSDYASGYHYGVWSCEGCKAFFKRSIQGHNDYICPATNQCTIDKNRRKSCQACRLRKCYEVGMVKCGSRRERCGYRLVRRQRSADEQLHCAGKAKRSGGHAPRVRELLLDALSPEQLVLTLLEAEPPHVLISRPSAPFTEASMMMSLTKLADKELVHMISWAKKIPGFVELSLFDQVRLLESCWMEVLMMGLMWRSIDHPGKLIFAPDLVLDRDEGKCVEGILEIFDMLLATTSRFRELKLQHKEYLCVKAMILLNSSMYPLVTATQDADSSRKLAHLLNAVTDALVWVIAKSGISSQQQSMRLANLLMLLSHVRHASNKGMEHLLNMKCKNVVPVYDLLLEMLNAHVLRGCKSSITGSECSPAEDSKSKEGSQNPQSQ
Retinoic acid receptor RXR-alpha (Homo sapiens), sequence (P19793 whole entry, looked up, the tested form may be a part): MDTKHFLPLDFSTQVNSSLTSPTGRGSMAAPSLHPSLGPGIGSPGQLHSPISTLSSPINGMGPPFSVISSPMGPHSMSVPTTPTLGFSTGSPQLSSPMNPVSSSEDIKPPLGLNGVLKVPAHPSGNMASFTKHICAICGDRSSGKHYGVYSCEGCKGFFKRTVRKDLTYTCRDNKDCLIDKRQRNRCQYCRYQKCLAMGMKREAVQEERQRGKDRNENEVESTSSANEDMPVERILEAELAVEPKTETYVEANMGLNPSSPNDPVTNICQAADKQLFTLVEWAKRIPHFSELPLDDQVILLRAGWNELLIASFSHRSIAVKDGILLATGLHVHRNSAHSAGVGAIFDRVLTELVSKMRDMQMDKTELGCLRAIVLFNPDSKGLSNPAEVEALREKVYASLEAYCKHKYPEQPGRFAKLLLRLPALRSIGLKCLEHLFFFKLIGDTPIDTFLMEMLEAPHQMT
Bile acid receptor (Homo sapiens), sequence (Q96RI1 whole entry, looked up, the tested form may be a part): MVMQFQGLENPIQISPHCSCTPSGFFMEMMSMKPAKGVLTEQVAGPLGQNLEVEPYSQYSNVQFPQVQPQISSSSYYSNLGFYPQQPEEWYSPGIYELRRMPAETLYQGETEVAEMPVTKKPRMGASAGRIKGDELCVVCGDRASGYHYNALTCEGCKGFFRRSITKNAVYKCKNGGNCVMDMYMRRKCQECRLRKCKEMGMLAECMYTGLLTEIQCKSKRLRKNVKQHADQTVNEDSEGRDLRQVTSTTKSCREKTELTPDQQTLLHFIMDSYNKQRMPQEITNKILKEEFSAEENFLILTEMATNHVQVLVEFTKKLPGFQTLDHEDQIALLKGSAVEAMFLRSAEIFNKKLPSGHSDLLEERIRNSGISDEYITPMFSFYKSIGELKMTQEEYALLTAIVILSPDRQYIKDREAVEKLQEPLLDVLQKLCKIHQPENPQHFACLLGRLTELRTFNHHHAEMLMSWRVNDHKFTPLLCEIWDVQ
Peroxisome proliferator-activated receptor gamma (Homo sapiens), sequence (P37231 whole entry, looked up, the tested form may be a part): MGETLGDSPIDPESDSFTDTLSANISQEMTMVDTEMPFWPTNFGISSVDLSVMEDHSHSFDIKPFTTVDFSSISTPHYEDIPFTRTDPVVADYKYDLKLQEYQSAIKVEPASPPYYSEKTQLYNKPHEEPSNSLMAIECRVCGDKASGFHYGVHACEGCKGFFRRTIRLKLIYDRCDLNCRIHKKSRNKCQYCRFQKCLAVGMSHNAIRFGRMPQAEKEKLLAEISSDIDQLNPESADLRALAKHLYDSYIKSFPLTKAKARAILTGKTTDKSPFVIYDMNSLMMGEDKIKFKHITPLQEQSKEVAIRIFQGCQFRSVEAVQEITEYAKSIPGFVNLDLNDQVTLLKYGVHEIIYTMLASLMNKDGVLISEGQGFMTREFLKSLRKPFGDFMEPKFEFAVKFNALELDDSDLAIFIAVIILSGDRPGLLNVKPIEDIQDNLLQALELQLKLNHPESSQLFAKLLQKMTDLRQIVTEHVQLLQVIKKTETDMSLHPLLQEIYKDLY

Nc1cccc2c(N)cccc12
active: [10] 5 µM | [12] 1.78 µM | [15] 5 µM | [16] 2.73 µM | [19] 2.44 µM
inactive: all other assays above

c1ccc2c(c1)Cc1ccccc1-2
inactive: [1] | [2] | [3] | [4] | [6] | [7] | [8] | [9] | [20]

C#C[C@]1(O)CC[C@H]2[C@@H]3CCC4=CC(=O)CC[C@@H]4[C@H]3CC[C@@]21C
inactive: [1] | [6] | [7] | [8] | [9] | [14] | [20]
active: [1] 29.3 µM and 30.3 µM and 22.2 µM

CC(C)(C)c1cc(C(C)(C)C)c(O)c(C(C)(C)C)c1
inactive: [2] | [3] | [8] | [9] | [20]
active: [1] 66.3 µM | [4] 81.1 µM | [5] 92.6 µM | [6] 84.3 µM and 77.2 µM | [7] 85 µM

O=C(O)c1ccccc1C(c1ccc(O)cc1)c1ccc(O)cc1
active: [10] 25 µM | [12] 7.38 µM | [16] 6.89 µM | [19] 10.2 µM
not listed: [4] | [5]
inactive: all other assays above

O=C1OC2(c3ccccc31)c1cc(Br)c(O)c(Br)c1Oc1c2cc(Br)c(O)c1Br
inactive: [1] | [2] | [3] | [4] | [5] | [6] | [7]
active: [8] 74 µM | [9] 73.1 µM

CCCCCCCCCCCCc1ccccc1S(=O)(=O)O
inactive: [1] | [5] | [7] | [8] | [9]
active: [2] 96 µM | [3] 94.4 µM | [4] 92.9 µM | [6] 76 µM and 80.5 µM | [20] 50 µM

NC(=O)N(O)[C@@H]1C=C[C@H](Oc2cccc(Oc3ccc(F)cc3)c2)C1
active: [1] 66.9 µM | [5] 12.8 µM | [6] 92.2 µM | [20] 67.2 µM
inactive: [2] | [3] | [4] | [6] | [7] | [8] | [9] | [10] | [11] | [12] | [14] | [16] | [19]

CCCOC(=O)c1ccc(O)cc1
active: [1] 8.13 µM | [2] 27.6 µM | [5] 58.5 µM | [10] 35.4 µM | [11] 24.4 µM | [12] 7.73 µM | [15] 79.4 µM | [16] 26.8 µM | [19] 5.71 µM
not listed: [13]
inactive: all other assays above

NC(=O)N1C(=O)C(C(=O)c2cc(Cl)cs2)c2cc(F)c(Cl)cc21 (stereo not given)
active: [5] 81.9 µM | [6] 13.2 µM | [7] 32.9 µM
inactive: [1] | [2] | [3] | [4] | [6] | [7] | [8] | [9] | [20]

Oc1cccc(O)c1
active: [1] 18 µM | [2] 52.9 µM
not listed: [13]
inactive: all other assays above

CCCCC(CC)COC(=O)CCCCC(=O)OCc1ccccc1 (stereo not given)
inactive: [1] | [2] | [3] | [5] | [6] | [7] | [8] | [9] | [20]

CCCCCCCCC(=O)O
not listed: [4] | [5] | [8] | [9] | [13]
inactive: all other assays above

Cc1cc(CCN2CCN(c3nsc4ccccc34)CC2)cc2c1NC(=O)CC2(C)C
inactive: [1] | [5] | [8] | [9] | [20]
active: [2] 16.1 µM | [3] 15.3 µM

CCCCCCCCCCCCCCCS(=O)(=O)Oc1ccccc1
active: [11] 5.88 µM | [12] 5.48 µM | [16] 3.8 µM | [19] 4.08 µM
not listed: [6] | [13]
inactive: all other assays above
